The structures appear in SMILES notation. Unmarked numbers belong to inactive results.

Common to all, as to test: log2 ratio of Biotin-Ahx-Ub-VS probe labelling (fragment/DMSO); higher = less target engagement (more negative = stronger competition), active = hit call of the paper (q ≤ 0.05, log2 ratio ≤ -1)
Details in all cases: compound concentration: 200 uM; treatment time: 3 h

One experiment deals with T1, USP19 (UniProt O94966).
T1 sequence (whole entry): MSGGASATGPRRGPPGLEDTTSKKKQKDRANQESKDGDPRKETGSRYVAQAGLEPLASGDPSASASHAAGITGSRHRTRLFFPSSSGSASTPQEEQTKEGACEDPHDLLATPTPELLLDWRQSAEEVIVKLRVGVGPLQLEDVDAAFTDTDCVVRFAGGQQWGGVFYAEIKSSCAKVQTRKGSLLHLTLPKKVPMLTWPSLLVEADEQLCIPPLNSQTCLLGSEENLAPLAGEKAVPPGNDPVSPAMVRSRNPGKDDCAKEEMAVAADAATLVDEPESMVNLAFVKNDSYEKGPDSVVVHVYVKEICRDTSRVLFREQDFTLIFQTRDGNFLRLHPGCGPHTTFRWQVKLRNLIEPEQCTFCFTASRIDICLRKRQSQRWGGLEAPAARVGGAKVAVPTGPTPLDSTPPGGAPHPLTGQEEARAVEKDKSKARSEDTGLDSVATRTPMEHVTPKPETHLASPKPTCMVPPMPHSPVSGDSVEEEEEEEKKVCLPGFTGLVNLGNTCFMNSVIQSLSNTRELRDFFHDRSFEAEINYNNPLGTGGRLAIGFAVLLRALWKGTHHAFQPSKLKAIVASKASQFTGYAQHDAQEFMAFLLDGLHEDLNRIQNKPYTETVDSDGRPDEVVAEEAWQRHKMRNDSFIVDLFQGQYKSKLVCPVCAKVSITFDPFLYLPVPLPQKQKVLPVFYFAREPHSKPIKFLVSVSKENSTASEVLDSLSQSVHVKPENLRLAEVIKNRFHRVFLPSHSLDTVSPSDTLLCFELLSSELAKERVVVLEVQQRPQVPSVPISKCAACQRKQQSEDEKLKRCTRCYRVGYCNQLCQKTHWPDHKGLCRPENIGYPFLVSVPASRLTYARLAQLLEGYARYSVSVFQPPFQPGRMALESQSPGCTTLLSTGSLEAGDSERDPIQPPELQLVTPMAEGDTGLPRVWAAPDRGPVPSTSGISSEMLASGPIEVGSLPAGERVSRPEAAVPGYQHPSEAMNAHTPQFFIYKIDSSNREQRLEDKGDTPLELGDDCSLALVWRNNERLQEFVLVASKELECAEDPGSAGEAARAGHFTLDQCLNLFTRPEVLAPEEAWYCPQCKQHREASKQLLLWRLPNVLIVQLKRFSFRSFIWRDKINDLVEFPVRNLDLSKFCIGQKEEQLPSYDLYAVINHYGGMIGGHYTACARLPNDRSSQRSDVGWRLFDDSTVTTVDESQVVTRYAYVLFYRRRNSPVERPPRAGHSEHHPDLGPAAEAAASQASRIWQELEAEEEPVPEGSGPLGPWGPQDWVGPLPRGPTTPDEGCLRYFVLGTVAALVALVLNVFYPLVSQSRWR
In a few lines:
(§1)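 Labelled DUBs from HEK293T lysate were NeutrAvidin-enriched, digested with LysC and trypsin, and run by diaPASEF LC-MS/MS. Before that, each 495 µg sample in Tris/CHAPS/IGEPAL buffer with protease inhibitors was treated in triplicate with fragment at 200 µM or vehicle for 3 h, then with Biotin-Ahx-Ub-VS at 0.5 µM final for 1 h. Values are average log2 ratios of fragment over vehicle by unpaired t-test, based on global-median-normalised Spectronaut label-free quantities from proteins with ≥2 unique peptides.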

The next experiment has as its target USP24 (UniProt Q9UPU5). An outline of the steps:
as §1

Another experiment has as its target T2, USP25 (UniProt Q9UHP3).
T2 sequence (whole entry): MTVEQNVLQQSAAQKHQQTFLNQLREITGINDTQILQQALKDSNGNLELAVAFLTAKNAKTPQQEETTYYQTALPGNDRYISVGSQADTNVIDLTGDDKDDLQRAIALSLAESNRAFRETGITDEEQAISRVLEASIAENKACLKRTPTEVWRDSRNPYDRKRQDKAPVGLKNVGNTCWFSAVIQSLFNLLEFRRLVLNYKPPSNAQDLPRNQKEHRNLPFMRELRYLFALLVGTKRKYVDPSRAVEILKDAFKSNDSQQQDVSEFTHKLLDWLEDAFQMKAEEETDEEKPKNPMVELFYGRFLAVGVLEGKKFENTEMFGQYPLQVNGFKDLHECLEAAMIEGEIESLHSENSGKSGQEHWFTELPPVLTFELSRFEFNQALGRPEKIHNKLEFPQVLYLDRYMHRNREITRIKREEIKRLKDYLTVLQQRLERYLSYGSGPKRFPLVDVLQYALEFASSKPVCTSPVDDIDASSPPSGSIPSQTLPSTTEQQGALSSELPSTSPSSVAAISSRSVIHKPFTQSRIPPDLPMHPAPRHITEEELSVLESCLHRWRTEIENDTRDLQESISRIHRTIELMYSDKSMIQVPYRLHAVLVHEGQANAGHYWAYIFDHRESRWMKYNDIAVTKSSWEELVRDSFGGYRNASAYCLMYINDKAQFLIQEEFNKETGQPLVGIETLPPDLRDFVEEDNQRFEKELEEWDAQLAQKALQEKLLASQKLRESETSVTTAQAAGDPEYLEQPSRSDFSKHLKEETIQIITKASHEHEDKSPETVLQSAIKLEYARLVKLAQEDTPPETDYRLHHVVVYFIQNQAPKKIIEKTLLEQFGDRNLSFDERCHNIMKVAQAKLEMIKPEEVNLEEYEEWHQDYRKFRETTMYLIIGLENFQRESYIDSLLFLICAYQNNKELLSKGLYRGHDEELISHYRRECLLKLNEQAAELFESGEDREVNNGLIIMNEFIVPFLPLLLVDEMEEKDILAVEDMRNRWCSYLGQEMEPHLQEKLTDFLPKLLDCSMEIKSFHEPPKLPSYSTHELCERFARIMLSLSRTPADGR
An outline of the steps: as §1

In the next experiment the target is T3, USP28 (UniProt Q96RU2).
T3 sequence (whole entry): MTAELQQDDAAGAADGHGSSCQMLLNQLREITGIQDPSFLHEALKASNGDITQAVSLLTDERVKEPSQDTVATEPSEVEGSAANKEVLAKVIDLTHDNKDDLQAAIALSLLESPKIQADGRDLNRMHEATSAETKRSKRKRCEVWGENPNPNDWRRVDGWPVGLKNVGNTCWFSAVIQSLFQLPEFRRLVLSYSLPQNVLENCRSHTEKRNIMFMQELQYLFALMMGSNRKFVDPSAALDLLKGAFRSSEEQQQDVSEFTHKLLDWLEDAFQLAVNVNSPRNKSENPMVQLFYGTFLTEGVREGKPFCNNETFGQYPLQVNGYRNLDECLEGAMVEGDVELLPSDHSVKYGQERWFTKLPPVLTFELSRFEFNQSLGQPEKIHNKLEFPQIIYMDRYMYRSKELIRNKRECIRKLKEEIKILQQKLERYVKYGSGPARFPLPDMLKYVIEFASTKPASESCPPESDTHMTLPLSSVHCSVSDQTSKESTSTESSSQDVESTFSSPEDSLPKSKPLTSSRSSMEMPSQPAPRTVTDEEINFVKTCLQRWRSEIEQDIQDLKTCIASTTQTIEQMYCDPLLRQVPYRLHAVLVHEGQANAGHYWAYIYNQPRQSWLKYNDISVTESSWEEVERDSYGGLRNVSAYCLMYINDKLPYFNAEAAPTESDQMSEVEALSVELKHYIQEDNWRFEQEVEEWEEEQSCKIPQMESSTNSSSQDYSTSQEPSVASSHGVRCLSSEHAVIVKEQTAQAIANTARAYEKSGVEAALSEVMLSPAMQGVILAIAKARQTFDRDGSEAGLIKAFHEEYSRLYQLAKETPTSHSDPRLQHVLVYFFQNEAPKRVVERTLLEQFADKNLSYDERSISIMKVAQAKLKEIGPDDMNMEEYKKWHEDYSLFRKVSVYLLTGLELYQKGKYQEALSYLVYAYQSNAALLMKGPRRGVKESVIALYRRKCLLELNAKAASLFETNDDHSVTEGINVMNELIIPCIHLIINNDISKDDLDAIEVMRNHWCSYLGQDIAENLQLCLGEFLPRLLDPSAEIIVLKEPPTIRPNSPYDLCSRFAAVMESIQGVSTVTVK
In a few lines: as §1

Sequence of USP24 (Q9UPU5 whole entry): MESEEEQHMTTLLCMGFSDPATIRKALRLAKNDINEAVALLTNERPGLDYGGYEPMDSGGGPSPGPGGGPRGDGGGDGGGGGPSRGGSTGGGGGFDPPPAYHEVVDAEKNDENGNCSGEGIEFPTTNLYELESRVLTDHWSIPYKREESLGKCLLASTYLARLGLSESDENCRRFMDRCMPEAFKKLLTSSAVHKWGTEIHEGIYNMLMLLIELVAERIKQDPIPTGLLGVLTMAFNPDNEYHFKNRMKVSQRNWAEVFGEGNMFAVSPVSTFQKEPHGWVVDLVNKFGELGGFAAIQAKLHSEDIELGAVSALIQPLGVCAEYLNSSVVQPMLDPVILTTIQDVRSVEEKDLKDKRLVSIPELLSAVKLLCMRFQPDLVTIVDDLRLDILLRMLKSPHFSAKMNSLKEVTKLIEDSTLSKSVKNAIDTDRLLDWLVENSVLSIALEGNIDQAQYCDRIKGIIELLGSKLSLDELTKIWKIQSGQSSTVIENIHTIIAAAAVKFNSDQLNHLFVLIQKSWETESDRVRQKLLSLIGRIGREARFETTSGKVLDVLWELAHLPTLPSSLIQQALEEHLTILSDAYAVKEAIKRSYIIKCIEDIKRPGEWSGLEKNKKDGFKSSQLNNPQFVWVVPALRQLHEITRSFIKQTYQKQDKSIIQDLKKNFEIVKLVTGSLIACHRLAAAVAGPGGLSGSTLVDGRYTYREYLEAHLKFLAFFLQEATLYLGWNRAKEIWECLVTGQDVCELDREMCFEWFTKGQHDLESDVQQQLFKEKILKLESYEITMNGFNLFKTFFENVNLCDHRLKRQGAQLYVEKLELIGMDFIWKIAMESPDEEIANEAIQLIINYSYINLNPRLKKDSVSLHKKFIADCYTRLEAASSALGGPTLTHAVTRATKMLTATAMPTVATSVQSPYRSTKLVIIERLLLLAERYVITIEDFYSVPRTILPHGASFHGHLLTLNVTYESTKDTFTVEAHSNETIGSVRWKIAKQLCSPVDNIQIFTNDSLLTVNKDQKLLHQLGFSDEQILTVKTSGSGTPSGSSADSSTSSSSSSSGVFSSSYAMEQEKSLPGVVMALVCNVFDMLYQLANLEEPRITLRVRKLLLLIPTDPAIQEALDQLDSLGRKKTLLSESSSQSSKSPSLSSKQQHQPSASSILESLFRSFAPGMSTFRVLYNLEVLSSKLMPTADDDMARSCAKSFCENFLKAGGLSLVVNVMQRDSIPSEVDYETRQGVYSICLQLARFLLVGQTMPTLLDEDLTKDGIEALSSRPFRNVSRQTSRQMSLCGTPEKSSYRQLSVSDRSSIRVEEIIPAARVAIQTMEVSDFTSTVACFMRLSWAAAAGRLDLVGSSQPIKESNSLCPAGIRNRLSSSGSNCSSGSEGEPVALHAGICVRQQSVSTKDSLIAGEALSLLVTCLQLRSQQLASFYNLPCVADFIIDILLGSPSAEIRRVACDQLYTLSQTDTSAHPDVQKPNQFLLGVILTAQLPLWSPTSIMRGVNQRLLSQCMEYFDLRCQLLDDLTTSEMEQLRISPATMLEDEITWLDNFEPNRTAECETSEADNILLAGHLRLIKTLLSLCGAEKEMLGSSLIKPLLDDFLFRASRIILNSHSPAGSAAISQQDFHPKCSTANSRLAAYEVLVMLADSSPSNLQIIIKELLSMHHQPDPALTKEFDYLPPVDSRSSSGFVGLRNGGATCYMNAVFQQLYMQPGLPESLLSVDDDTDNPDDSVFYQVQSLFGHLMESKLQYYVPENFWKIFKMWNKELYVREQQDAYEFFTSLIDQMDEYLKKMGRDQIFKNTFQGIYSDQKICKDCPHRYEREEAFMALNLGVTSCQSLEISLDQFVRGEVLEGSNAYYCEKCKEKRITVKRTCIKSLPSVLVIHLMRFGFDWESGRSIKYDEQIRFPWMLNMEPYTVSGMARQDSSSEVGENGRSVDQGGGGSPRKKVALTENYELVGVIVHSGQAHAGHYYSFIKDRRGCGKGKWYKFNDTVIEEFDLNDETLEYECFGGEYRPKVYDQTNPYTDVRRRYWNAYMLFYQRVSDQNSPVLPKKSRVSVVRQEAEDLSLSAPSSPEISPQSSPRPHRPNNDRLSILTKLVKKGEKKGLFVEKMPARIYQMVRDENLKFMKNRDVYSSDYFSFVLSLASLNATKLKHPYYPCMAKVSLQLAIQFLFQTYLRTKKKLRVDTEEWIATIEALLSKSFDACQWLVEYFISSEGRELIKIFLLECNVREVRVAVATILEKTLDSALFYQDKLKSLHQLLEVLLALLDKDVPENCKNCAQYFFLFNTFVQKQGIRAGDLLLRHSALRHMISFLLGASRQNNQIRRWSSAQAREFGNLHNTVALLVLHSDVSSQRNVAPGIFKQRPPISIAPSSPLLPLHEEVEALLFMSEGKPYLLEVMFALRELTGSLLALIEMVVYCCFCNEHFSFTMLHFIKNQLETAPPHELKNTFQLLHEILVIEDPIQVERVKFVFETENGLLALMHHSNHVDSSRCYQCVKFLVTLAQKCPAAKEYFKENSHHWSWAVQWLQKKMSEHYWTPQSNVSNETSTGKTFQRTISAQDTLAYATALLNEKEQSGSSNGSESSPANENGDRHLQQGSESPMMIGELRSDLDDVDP

`O=C(CCl)NC1CCOc2ccccc21` (centres undefined): the “log2 ratio of Biotin-Ahx-Ub-VS probe labelling” value in the experiment with USP19 was -0.918; with USP24, -1.01 (active); with USP25, -1.23 (active); in the experiment with USP28, -1.6 (active).

Values taken from the supplement of paper PMC11732987, “Enantioselective OTUD7B fragment discovery through chemoproteomics screening and high-throughput optimisation” (Communications Chemistry, 2025).
